PubChem BioAssay (NCATS)
Inconclusive results are not listed. Activity calls are given as the source filed them. Calls follow the shape of the dose curve; as a rule, active = well fitted inhibition curve with a large enough effect; inconclusive = small, poorly fitted or top-dose-only effect; inactive = flat fitted curve, though single readings scatter.

These compounds were tested on DFO2036 (assay: qHTS profiling for inhibitors of Plasmodium falciparum proliferation (AID 504749; also: nearly all actives have a fitted effect of over 60% in size;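 as to activity, negative = inhibition: 0% = DMSO vehicle and full inhibition = artemisinin control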)). Settings: P. falciparum in erythrocytes, SYBR Green DNA, 72 h; series mostly up to 28.7 µM; activity, negative = inhibition: at the top concentration.
Source text: NIH National Institute of Allergy and Infectious Diseases [NIAID] NIH Chemical Genomics Center [NCGC] MLPCN Grant: None Assay Provider: Xinzhuan Su, NIAID NCGC Assay Overview: Plasmodium falciparum is a virulent malarial parasite that kills 1-2 million people worldwide each year. Transmitted by mosquitoes, the sporozoite form of the parasite enters the blood stream to infect hepatocytes, where they become merozoites that infect red blood cells (erythrocytes). Within erythrocytes, merozoites begin a […] cycle of growth and division, after which the parasite is released to infect new red blood cells. Gametocytes, which form within erythrocytes as well, circulate in the bloodstream and are ingested by the mosquito, thereby completing the life cycle. To profile malarial isolates for differential chemical responses and to identify inhibitors of malarial growth, an assay that measures P. falciparum growth and replication within erythrocytes was employed. This assay uses a DNA binding fluorescent dye (SYBR Green) to detect parasite DNA following cell lysis. Because mature erythrocytes lack DNA, only Plasmodium-derived DNA is detected.
NCGC Assay Protocol Summary: The SYBR Green viability assay was adapted from a method described previously (Plouffe et al., 2008). For screening 3 ul culture medium was dispensed into 1536 well black clear bottom plates (Aurora Biotechnologies) using a Multidrop Combi (Thermo Fisher Scientific Inc.), 23 nL compounds in DMSO were added by a pin tool (Kalypsys), and 5 ul of erythrocytes infected with P. falciparum (0.3% parasitemia, 2.5% hematocrit final concentration) were added. The plates were incubated at 37 C in a humidified incubator in 5% CO2 for 72 h, and 2 ul lysis buffer (20 mM Tris HCl, 10 mM EDTA, 0.16% saponin, 1.6% triton X, 10X SYBR Green I supplied as 10,000X […] by Invitrogen) was added to each well. The plates were mixed for 25 sec with gentle shaking and incubated overnight at room temperature in the dark. The following morning, fluorescence intensity at 485(14) nm excitation and 535(25) nm emission wavelengths was measured on an EnVision (Perkin Elmer) plate reader. Plate reads were normalized relative to the control inhibitor (0.29 uM artemisinin) and vehicle (DMSO) wells present on each plate and then corrected by an algorithm using vehicle-only control plates at the beginning and end of the compound plate stack.
Potency is read from the fitted curve at half-maximal effect.

SMILES	activity, negative = inhibition	Potency
CCN[C@]1(c2cccs2)CCCCC1=O	-4.48% [at 12.8 µM] (inactive)	–
CC(C)c1c(CN(C)[C@@H](C)Cc2ccccc2)n(C)n(-c2ccccc2)c1=O	6.19% [at 12.8 µM] (inactive)	–
[Hg+][c]1ccccc1	11.9% (inactive)	–
CNC(C)[C@@H](O)c1ccc(O)cc1 (stereo not given in full)	0.958% (inactive)	–
C[C@]12CC[C@H](O)C[C@H]1CCC1C2CC[C@]2(C)[C@@H](c3ccc(=O)oc3)C[C@H]3O[C@]132 (stereo not given in full)	-9.22% (inactive)	–
C[N+]1([O-])[C@@H]2CC(OC(=O)[C@@H](CO)c3ccccc3)C[C@@H]1[C@H]1O[C@H]12 (stereo not given in full)	–	inactive
CN(C)C(=O)Oc1cc(OC(=O)N(C)C)cc([C@@H](O)CNC(C)(C)C)c1	-3.48% [at 12.8 µM] (inactive)	–
O=C1C=C2C=CC3C[C@@]2(O1)C1CCCCN31 (stereo not given in full)	–	12.6 µM (active)
C=CC1CN2CCC1CC2C(OC(=O)OCC)c1ccnc2ccc(OC)cc12 (stereo not given)	–	6.31 µM (active)
N[C@H]1C[C@H]1c1ccccc1	5.33% (inactive)	–
C[C@]12CC[C@H](OS(=O)(=O)O)CC1=CCC1C2CC[C@]2(C)C(=O)CC[C@@H]12 (stereo not given in full)	-9.9% (inactive)	–
C#CCN(C)[C@@H](C)Cc1ccccc1	3.32% (inactive)	–
C[C@H](NC(C)(C)C)C(=O)c1cccc(Cl)c1	-5.33% (inactive)	–
C[C@H](N)[C@@H](O)c1ccccc1	4.18% [at 12.8 µM] (inactive)	–
O=[As]O[As]=O (stereo not given)	–	12.6 µM (active)
COc1cc2c(cc1OC)[C@@]13CCN4CC5=CCOC6CC(=O)N2C1[C@H]6[C@@H]5C[C@@H]43 (stereo not given in full)	-13.5% (inactive)	–
CN[C@@H](C)[C@H]1CC[C@@H](N)[C@@H](O[C@@H]2[C@@H](O)[C@@H](O[C@H]3OC[C@@](C)(O)[C@@H](NC)[C@@H]3O)[C@H](N)C[C@@H]2N)O1 (tested in a mixture with another compound)	-0.219% [at 12.8 µM] (inactive)	–
CC([C@H](O)c1ccccc1)N(C)C (stereo not given in full)	-2.63% (inactive)	–
NCC[C@H](O)C(=O)N[C@H]1C[C@@H](N)[C@@H](O[C@H]2O[C@@H](CN)[C@@H](O)[C@@H](O)[C@@H]2N)[C@@H](O[C@H]2O[C@@H](CO)[C@@H](O)[C@@H]2O)[C@@H]1O	4.94% [at 12.8 µM] (inactive)	–
Oc1ccc2c3c1O[C@H]1[C@@H](O)CC[C@@]4(O)C(C2)N(CC2CCC2)CCC314 (stereo not given in full)	13.6% (inactive)	–

SMILES	activity, negative = inhibition	Potency
CCCC[N+]1(C)C2CC(OC(=O)C(CO)c3ccccc3)CC1C1OC12 (stereo not given)	1.67% (inactive)	–
CC(=O)OC1C[C@H](O[C@@H]2C(O)C[C@H](O[C@@H]3C(O)C[C@@H](OC4CC[C@]5(C)C(CCC6C5CC(O)[C@@]5(C)C(C7=CC(=O)OC7)CC[C@@]65O)C4)OC3C)OC2C)O[C@H](C)[C@H]1O[C@H]1OC(CO)C(O)C(O)C1O (stereo not given in full)	4.59% (inactive)	–
CC[C@@H]1[C@@H]2C[C@H]3[C@H]4N(C)c5ccccc5[C@@]45C[C@@H]([C@@H]2[C@@H]5O)N3[C@H]1O	-15% [at 12.8 µM] (inactive)	–
CO[C@@H](COC(N)=O)C1=C(N2CC2)C(=O)C(C)=C(N2CC2)C1=O	–	0.794 µM (active)
C[N+]1(C)[C@@H]2CC[C@H]1CC(OC(=O)[C@@H](CO)c1ccccc1)C2 (stereo not given in full)	2.67% [at 12.8 µM] (inactive)	–
C[C@]12CC[C@H]3[C@@H](CCC4=CC(=O)CC[C@@]43C)[C@@H]1CC[C@@H]2O	0.706% (inactive)	–
C[C@H]1CN(C2CCC(C#N)(c3ccc(F)cc3)CC2)CC[C@@]1(C(=O)O)c1ccccc1 (stereo not given in full)	-1.59% [at 12.8 µM] (inactive)	–
C[C@@]12CC[C@H]3[C@@H](CC[C@@H]4C[C@H]5S[C@H]5C[C@]43C)[C@H]1CC[C@H]2O	16.4% [at 12.8 µM] (inactive)	–
Clc1ccc([C@@H](OCCN2CCCCC2)c2ccccc2)cc1	-19.3% [at 12.8 µM] (inactive)	–
CCC(C)C1O[C@]2(C=CC1C)CC1CC(C/C=C(\C)[C@H](OC3CC(OC)C(O[C@H]4CC(OC)[C@@H](O)C(C)O4)C(C)O3)[C@@H](C)/C=C/C=C3\COC4C(O)C(C)=C[C@H](C(=O)O1)[C@@]34O)O2 (stereo not given in full)	–	11.2 µM (active)
CC(=O)O[C@H]1CC[C@@]2(C)C(=CC[C@@H]3[C@H]2CC[C@]2(C)C(=O)CC[C@H]32)C1	8.02% [at 12.8 µM] (inactive)	–
CCNC[C@H](O)c1cccc(O)c1	-2.71% [at 12.8 µM] (inactive)	–
CC(C)(O)C1C2OC(=O)C1[C@]1(O)C[C@H]3O[C@]34C(=O)O[C@H]2[C@]14C (stereo not given in full) (tested in a mixture with another compound)	-1.67% (inactive)	–
C[N+]1([O-])[C@@H]2CC[C@H]1CC(OC(=O)[C@@H](CO)c1ccccc1)C2 (stereo not given in full)	-10.7% [at 12.8 µM] (inactive)	–
CNC(C)[C@@H](O)c1ccccc1 (stereo not given in full)	-1.05% (inactive)	–
CC[C@@]1(c2ccc(N)cc2)CCC(=O)NC1=O	15.9% (inactive)	–
CNC[C@H](O)c1ccc(O)cc1	9.08% [at 12.8 µM] (inactive)	–
C[C@@H]1O[C@H](O[C@@H]2C=C3CC[C@H]4[C@@H](CC[C@]5(C)[C@@H](c6ccc(=O)oc6)CC[C@]45O)[C@@]3(C)CC2)[C@@H](O)[C@H](O)[C@@H]1O	-8.58% [at 12.8 µM] (inactive)	–
CNc1ccc(C(=O)CC(O)CCC(C)C2OC(=O)CC(O)CC(=O)CC(O)CC(O)CC(O)CC(O)CC3(O)CC(O)C(C(=O)OC)C(CC(O[C@@H]4OC(C)C(O)C(N)C4O)/C=C/C=C/C=C/C=C/C=C/C=C/C=C/C2C)O3)cc1 (stereo not given in full)	10.2% (inactive)	–
C[C@@]12CCC(=O)C=C1C=C[C@H]1[C@H]3CC[C@](O)(CCC(=O)O)[C@]3(C)CC[C@@H]12	-0.136% [at 12.8 µM] (inactive)	–
